# PubChem BioAssay AID1159580 (chemical genetic matrix, 2015)
# Values joined by “and” are separate entries in the source; they are usually repeats but may differ in a detail not shown here. Identical values can stand only once. In all, about 5,500 compounds went through this assay and about 2,000 (36%) were called active. Another 18% or so got no clear call; they are omitted. The list shows a part of the results. Values without a mark were called inactive. No stated cut-off is given here; in the data, active means normalized growth mostly below about 0.91 (no sharp cut-off); inconclusive means no clear call, values can overlap the other calls; inactive means mostly above about 0.92.
# Experiment: chemical genetic growth profiling, strain panel (AID 1159580);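 further: tested at 20 µM; growth read once vehicle control cultures reached saturation at 30 °C; 1 = growth at the plate median or of vehicle wells; lower values mean less growth of the strain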
# Conditions: S. cerevisiae deletion strains, growth OD
smiles,measurement,setting,value
CCC1(c2ccc(N)cc2)CCC(=O)NC1=O (configuration not stated),normalized growth,"locus YAL021C, strain ccr4, active compounds read low",0.981
same,normalized growth,"locus YAL026C, strain drs2, active compounds read low",0.971
same,normalized growth,"locus YAL030W, strain snc1, active compounds read low",0.969
same,normalized growth,"locus YAL040C, strain CLN3, active compounds read low",0.987
same,normalized growth,"locus YBL061C, strain skt5, active compounds read low",0.968
same,normalized growth,"locus YBR009C, strain hhf1, active compounds read low",0.984
same,normalized growth,"locus YBR021W, strain FUR4, active compounds read low",1.01
same,normalized growth,"locus YBR023C, strain chs3, active compounds read low",0.979
same,normalized growth,"locus YBR171W, strain sec66, active compounds read low",0.957
same,normalized growth,"locus YBR229C, strain ROT2, active compounds read low",0.995
same,normalized growth,"locus YBR231C, strain swc5, active compounds read low",0.943
same,normalized growth,"locus YBR279W, strain paf1, active compounds read low",0.988
same,normalized growth,"locus YCL011C, strain gbp2, active compounds read low",0.984
same,normalized growth,"locus YCL016C, strain dcc1, active compounds read low",0.994
same,normalized growth,"locus YCL029C, strain bik1, active compounds read low",1
same,normalized growth,"locus YCL069W, strain vba3, active compounds read low",0.956
same,normalized growth,"locus YCR088W, strain abp1, active compounds read low",0.974
same,normalized growth,"locus YDL005C, strain med2, active compounds read low",0.955
same,normalized growth,"locus YDL035C, strain GPR1, active compounds read low",1.04
same,normalized growth,"locus YDL040C, strain nat1, active compounds read low",0.978
same,normalized growth,"locus YDL074C, strain BRE1, active compounds read low",0.994
same,normalized growth,"locus YDL101C, strain DUN1, active compounds read low",1.01
same,normalized growth,"locus YDL134C, strain PPH21, active compounds read low",1.02
same,normalized growth,"locus YDL185W, strain tfp1, active compounds read low",1.01
same,normalized growth,"locus YDL192W, strain arf1, active compounds read low",0.996
same,normalized growth,"locus YDR001C, strain nth1, active compounds read low",0.96
same,normalized growth,"locus YDR069C, strain doa4, active compounds read low",0.962
same,normalized growth,"locus YDR101C, strain arx1, active compounds read low",1.01
same,normalized growth,"locus YDR137W, strain rgp1, active compounds read low",1.06
same,normalized growth,"locus YDR150W, strain NUM1, active compounds read low",1
same,normalized growth,"locus YDR159W, strain sac3, active compounds read low",0.979
same,normalized growth,"locus YDR162C, strain NBP2, active compounds read low",1.03
same,normalized growth,"locus YDR195W, strain ref2",0.926
same,normalized growth,"locus YDR297W, strain sur2, active compounds read low",0.973
same,normalized growth,"locus YDR318W, strain mcm21, active compounds read low",0.991
same,normalized growth,"locus YDR334W, strain swr1, active compounds read low",0.964
same,normalized growth,"locus YDR335W, strain msn5, active compounds read low",0.959
same,normalized growth,"locus YDR363W, strain ESC2, active compounds read low",1.01
same,normalized growth,"locus YDR388W, active compounds read low",0.999
same,normalized growth,"locus YDR392W, strain spt3, active compounds read low",1.02
same,normalized growth,"locus YDR502C, strain sam2, active compounds read low",0.999
same,normalized growth,"locus YEL003W, strain gim4, active compounds read low",0.957
same,normalized growth,"locus YEL037C, strain rad23, active compounds read low",0.951
same,normalized growth,"locus YEL061C, strain CIN8 (second series), active compounds read low",0.961
same,normalized growth,"locus YEL061C, strain CIN8, active compounds read low",1.01
same,normalized growth,"locus YER002W, strain NOP16, active compounds read low",0.977
same,normalized growth,"locus YER015W, strain faa2, active compounds read low",0.966
same,normalized growth,"locus YER016W, strain bim1, active compounds read low",0.987
same,normalized growth,"locus YER110C, active compounds read low",0.993
same,normalized growth,"locus YER111C, strain swi4, active compounds read low",0.968
same,normalized growth,"locus YER155C, strain BEM2 (second series), active compounds read low",0.878
same,normalized growth,"locus YER155C, strain BEM2, active compounds read low",0.999
same,normalized growth,"locus YER167W, strain BCK2, active compounds read low",1
same,normalized growth,"locus YFR010W, strain ubp6, active compounds read low",0.945
same,normalized growth,"locus YGL078C, strain dbp3, active compounds read low",0.992
same,normalized growth,"locus YGL086W, strain mad1, active compounds read low",0.994
same,normalized growth,"locus YGL167C, strain pmr1, active compounds read low",0.961
same,normalized growth,"locus YGL173C, strain kem1, active compounds read low",0.936
same,normalized growth,"locus YGL227W, strain vid30, active compounds read low",0.976
same,normalized growth,"locus YGL240W, strain doc1, active compounds read low",0.876 (active)
same,normalized growth,"locus YGL248W, strain PDE1, active compounds read low",0.999
same,normalized growth,"locus YGL253W, strain hxk2, active compounds read low",0.967
same,normalized growth,"locus YGR078C, strain PAC10, active compounds read low",0.997
same,normalized growth,"locus YGR135W, strain pre9, active compounds read low",0.991
same,normalized growth,"locus YGR252W, strain gcn5, active compounds read low",0.992
same,normalized growth,"locus YHR013C, strain ard1, active compounds read low",0.956
same,normalized growth,"locus YHR027C, strain rpn1, active compounds read low",0.981
same,normalized growth,"locus YHR030C, strain SLT2, active compounds read low",1 and 0.997
same,normalized growth,"locus YHR079C, strain IRE1 (second series), active compounds read low",0.995
same,normalized growth,"locus YHR079C, strain IRE1, active compounds read low",1.04
same,normalized growth,"locus YHR094C, strain hxt1, active compounds read low",0.995
same,normalized growth,"locus YHR129C, strain ARP1, active compounds read low",0.999
same,normalized growth,"locus YHR142W, strain chs7, active compounds read low",0.932
same,normalized growth,"locus YHR200W, strain rpn10, active compounds read low",0.999
same,normalized growth,"locus YIL066C, strain RNR3, active compounds read low",1.03
same,normalized growth,"locus YIL073C, strain SPO22, active compounds read low",1.03
same,normalized growth,"locus YIL125W, strain kgd1, active compounds read low",0.998
same,normalized growth,"locus YIR030C, strain dcg1, active compounds read low",0.995
same,normalized growth,"locus YJL092W, strain hpr5, active compounds read low",0.952
same,normalized growth,"locus YJL095W, strain BCK1 (second series), active compounds read low",0.97
same,normalized growth,"locus YJL095W, strain BCK1, active compounds read low",0.995 and 1.03
same,normalized growth,"locus YJL115W, strain asf1, active compounds read low",0.949
same,normalized growth,"locus YJL129C, strain trk1, active compounds read low",0.928
same,normalized growth,"locus YJL134W, strain LCB3, active compounds read low",1
same,normalized growth,"locus YJL154C, strain vps35, active compounds read low",0.967
same,normalized growth,"locus YJL164C, strain tpk1, active compounds read low",0.998
same,normalized growth,"locus YJL166W, strain qcr8, active compounds read low",0.913
same,normalized growth,"locus YJL168C, strain set2, active compounds read low",0.988
same,normalized growth,"locus YJL187C, strain SWE1 (second series), active compounds read low",0.993
same,normalized growth,"locus YJL187C, strain SWE1, active compounds read low",0.959
same,normalized growth,"locus YJR043C, strain POL32, active compounds read low",1.02
same,normalized growth,"locus YJR066W, strain TOR1, active compounds read low",0.973
